Test [1] is described as follows: small molecules captured by biotinylated probe aFSTL3 – biochemical, small-molecule microarray, fluorescence 635/667, stem cell growth factor project, primary screen (AID 1064).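 Note: measures binding of the biotinylated anti-FSTL3 antibody to printed compounds.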 Particulars: higher = more signal.
A short description of test [2]: binders from COS7 lysate, DM2A8 probe, primary screen, torsin A project, cell lysate, small-molecule microarray, fluorescence 635/667 (AID 1065). To be noted: higher = more signal, COS7 lysate expressing mutant human TOR1A.
Test [3] in a line: small molecules captured by biotinylated probe aFGF2 – biochemical, small-molecule microarray, fluorescence 635/667, stem cell growth factor project, primary screen (AID 1067).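 Note: measures binding of biotinylated aFGF2 protein to printed compounds on slides; z-score merges feature fluorescence and signal-to-noise across triplicate slides.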 To be noted: higher = more signal.
Test [4] in a line: small molecules captured by biotinylated probe aFGF10 – biochemical, small-molecule microarray, fluorescence 635/667, stem cell growth factor project, primary screen (AID 1071).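 Note: score merges 667 nm spot intensity and signal to noise from triplicate slides.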 To be noted: higher = more signal.
The target of test [5] is Neurogenic locus notch homolog protein 2 (Homo sapiens) (UniProt Q04721). The test is described as follows: small molecules binding Notch2 protein – biochemical, small-molecule microarray, 635 nm fluorescence, stem cell growth factors, primary screen (AID 1073). To be noted: higher = more signal.
Test [6] concerns the target Pro-neuregulin-1, membrane-bound isoform (Homo sapiens) (UniProt Q02297). The test can be described thus: small molecules binding neuregulin-1 protein – biochemical, small-molecule microarray, fluorescence 635/667, psychiatric disease protein project, primary screen (AID 1075).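 Note: score combines 667 nm spot fluorescence with signal to noise.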 Particulars: NRG1 binding, 635 nm fluorescence, higher = more signal.
In test [7] the test system is Neuregulin-1 EGF-like domain. The test is described as follows: small molecules binding NRG1 EGF domain – biochemical, small-molecule microarray, 635 nm fluorescence, primary screen (AID 1081).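 Note: binding of the protein to compounds printed on small-molecule microarray slides.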 To be noted: higher = more signal.
Test [8] in a line: FRG1 expression reporter modulators in myotubes – cell-based, C2C12 myotubes, firefly/Renilla luciferase, luminescence, FRG1 inhibition for FSHD, primary screen (AID 1084). Particulars: FRG1 promoter luciferase, higher = more signal, called active from +8 up or from −8 down.
The nature of test [9]: small molecules captured by biotinylated probe aFST – biochemical, small-molecule microarray, fluorescence 635/667, stem cell growth factor project, primary screen (AID 1086).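 Note: score merges 667 nm fluorescence with signal-to-noise of each printed compound spot.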 To be noted: higher = more signal.
Test [10] is described as follows: binders of probe aHhip on microarray, primary screen, stem cell growth factor project, biochemical, small-molecule microarray, fluorescence 635/667 (AID 1087).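 Note: score merges spot fluorescence at 667nm with spot signal to noise ratio.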 To be noted: higher = more signal.
For test [11], the system named is PRMT1 (protein arginine N-methyltransferase 1). The test is described as follows: small molecules binding arginine methyltransferase PRMT1 – biochemical, small-molecule microarray, 635 nm fluorescence, primary screen (AID 1088).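 Note: binding of Prmt1 protein to compounds spotted on small-molecule microarray slides.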 To be noted: higher = more signal.
Test [12] can be described thus: growth effects on S. cerevisiae YJM789 – YJM789 clinical isolate, OD600, 24 h, basal, primary screen (AID 1089).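 Note: growth of clinical yeast isolate S. cerevisiae YJM 789 seeded 1000 cells per well; test concentration not given here.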 To be noted: higher = more signal, called active from +8 up or from −8 down.
Test [13] is described as follows: S. pombe growth modifiers, basal conditions – strain 972, OD600, 24 h, no modulator, primary screen (AID 1090).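 Note: basal condition with compound alone and no growth modifier present; test concentration not given here.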 To be noted: S. pombe 972 growth, higher = more signal, called active from +8 up or from −8 down.
Test [14] in a line: budding yeast growth modifiers under rapamycin – strain BY4716, OD600, 96 h, primary screen (AID 1091). Note: test concentration not given here. Particulars: S. cerevisiae BY4716 + rapamycin, higher = more signal, called active from +8 up or from −8 down.
In test [15] the target is Torsin-1A-interacting protein 2 (Homo sapiens) (UniProt Q8NFQ8). The test can be described thus: small molecules binding lysate-expressed LULL1 – cell lysate, human LULL1 lysate, 635/667 nm fluorescence, primary screen (AID 1092).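 Note: probe is lysate of COS7 cells overexpressing human LULL1; score merges per-feature 667 nm fluorescence with signal-to-noise.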 To be noted: small-molecule microarray, hLULL1 lysate binding, 635 nm fluorescence; higher = more signal.
Test [16] can be described thus: optical density change of DRC41 E. coli – strain DRC41, OD650, 24 h, E. coli filamentation project, primary screen (AID 1093).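 Note: MC1000 strain lacking acrAB efflux and sulA so SOS filamentation is blocked; test concentration not given here.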 Particulars: E. coli DRC41 growth, higher = more signal, called active from +8 up or from −8 down.
Test [17] is described as follows: probe aLefty2 binding to arrayed compounds – biochemical, biotinylated probe, 635/667 nm fluorescence, primary screen (AID 1094).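 Note: score merges spot fluorescence near 667 nm with spot signal-to-noise ratio.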 Particulars: small-molecule microarray, higher = more signal.
Test [18] relates to Noggin (protein binding on small-molecule microarray). The test is described as follows: small molecules binding Noggin protein – biochemical, 635/667 nm fluorescence, primary screen (AID 1095).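 Note: score merges 667 nm feature fluorescence with signal to noise over triplicate slides.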 To be noted: 635 nm fluorescence, higher = more signal.
The target of test [19] is Neurogenic locus notch homolog protein 3 (Homo sapiens) (UniProt Q9UM47). The test is described as follows: small molecules binding NOTCH3 protein – biochemical, 635/667 nm fluorescence, primary screen (AID 1096). To be noted: small-molecule microarray, 635 nm fluorescence, higher = more signal.
Test [20] can be described thus: probe aEGFR binding to arrayed compounds – biochemical, biotinylated probe, 635/667 nm fluorescence, primary screen (AID 1097).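 Note: probe is a biotinylated anti-EGFR antibody binding compounds printed on slides; score combines fluorescence near 667 nm and signal to noise of each spot.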 Particulars: small-molecule microarray, higher = more signal.

We go through 5 compounds from PubChem BioAssay.

The source made the active and inactive calls.

Neurogenic locus notch homolog protein 2 (Homo sapiens), sequence (Q04721 whole entry, looked up, canonical isoform): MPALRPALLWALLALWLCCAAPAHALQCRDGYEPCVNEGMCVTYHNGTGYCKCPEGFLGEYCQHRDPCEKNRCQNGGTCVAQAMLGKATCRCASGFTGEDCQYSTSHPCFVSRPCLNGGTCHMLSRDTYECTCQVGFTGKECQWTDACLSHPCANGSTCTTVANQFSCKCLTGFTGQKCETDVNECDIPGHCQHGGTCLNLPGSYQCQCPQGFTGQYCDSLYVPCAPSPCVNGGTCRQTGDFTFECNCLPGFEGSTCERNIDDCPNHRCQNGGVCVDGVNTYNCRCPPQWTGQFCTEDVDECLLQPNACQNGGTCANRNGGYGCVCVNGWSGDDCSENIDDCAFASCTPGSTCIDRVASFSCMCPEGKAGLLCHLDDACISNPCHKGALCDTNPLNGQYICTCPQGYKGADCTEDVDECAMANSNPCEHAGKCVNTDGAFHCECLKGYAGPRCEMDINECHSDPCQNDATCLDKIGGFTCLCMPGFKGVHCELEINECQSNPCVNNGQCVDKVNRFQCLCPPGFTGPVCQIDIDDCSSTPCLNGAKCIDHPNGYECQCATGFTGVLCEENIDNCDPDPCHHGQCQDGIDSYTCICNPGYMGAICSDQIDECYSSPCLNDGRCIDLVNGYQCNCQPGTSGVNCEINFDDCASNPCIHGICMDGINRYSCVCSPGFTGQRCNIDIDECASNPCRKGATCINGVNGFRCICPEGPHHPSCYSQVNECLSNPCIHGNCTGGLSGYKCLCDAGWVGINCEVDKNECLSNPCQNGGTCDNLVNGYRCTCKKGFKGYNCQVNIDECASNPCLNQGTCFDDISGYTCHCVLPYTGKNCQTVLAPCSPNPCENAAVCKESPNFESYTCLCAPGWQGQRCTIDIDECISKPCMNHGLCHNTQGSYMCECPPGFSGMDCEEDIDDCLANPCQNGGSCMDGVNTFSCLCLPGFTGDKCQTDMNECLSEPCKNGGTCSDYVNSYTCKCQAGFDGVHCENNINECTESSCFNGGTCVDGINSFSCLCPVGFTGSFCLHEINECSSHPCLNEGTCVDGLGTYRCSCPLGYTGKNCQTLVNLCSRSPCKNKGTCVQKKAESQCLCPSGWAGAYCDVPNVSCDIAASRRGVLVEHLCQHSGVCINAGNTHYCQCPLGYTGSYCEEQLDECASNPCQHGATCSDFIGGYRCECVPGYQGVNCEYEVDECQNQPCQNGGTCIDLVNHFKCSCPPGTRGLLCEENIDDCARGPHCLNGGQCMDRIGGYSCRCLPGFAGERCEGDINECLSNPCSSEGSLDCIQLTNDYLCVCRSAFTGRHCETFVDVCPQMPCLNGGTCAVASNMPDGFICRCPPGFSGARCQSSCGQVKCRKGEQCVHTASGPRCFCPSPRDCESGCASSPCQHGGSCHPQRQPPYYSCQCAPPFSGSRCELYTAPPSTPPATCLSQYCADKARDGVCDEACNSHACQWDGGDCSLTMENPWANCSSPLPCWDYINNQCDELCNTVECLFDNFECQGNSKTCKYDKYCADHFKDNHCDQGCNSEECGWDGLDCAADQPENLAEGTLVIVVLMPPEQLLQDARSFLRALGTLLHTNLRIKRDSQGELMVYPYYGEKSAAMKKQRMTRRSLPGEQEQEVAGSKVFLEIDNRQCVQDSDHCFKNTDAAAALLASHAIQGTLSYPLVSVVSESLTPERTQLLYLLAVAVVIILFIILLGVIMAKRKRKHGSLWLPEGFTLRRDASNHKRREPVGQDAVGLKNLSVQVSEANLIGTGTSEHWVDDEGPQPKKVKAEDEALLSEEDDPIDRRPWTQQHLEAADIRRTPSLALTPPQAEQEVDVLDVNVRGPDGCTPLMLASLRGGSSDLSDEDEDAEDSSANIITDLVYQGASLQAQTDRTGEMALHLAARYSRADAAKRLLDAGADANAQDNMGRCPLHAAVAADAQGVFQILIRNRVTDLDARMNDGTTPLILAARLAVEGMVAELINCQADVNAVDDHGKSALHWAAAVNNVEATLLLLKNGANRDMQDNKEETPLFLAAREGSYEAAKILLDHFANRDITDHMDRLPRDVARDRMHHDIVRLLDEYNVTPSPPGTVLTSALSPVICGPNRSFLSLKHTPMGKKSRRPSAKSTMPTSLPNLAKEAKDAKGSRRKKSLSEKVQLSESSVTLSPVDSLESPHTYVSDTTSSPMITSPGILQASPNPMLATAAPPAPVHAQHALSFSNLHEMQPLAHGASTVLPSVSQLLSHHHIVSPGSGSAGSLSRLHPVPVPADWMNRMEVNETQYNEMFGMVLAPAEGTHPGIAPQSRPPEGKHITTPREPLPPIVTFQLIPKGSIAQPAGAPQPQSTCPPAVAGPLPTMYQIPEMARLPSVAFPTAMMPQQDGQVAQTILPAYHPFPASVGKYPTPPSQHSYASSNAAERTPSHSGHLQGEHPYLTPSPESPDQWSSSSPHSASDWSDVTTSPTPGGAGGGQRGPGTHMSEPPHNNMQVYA
Pro-neuregulin-1, membrane-bound isoform (Homo sapiens), sequence (Q02297 whole entry, looked up, the tested form may be a part, canonical isoform): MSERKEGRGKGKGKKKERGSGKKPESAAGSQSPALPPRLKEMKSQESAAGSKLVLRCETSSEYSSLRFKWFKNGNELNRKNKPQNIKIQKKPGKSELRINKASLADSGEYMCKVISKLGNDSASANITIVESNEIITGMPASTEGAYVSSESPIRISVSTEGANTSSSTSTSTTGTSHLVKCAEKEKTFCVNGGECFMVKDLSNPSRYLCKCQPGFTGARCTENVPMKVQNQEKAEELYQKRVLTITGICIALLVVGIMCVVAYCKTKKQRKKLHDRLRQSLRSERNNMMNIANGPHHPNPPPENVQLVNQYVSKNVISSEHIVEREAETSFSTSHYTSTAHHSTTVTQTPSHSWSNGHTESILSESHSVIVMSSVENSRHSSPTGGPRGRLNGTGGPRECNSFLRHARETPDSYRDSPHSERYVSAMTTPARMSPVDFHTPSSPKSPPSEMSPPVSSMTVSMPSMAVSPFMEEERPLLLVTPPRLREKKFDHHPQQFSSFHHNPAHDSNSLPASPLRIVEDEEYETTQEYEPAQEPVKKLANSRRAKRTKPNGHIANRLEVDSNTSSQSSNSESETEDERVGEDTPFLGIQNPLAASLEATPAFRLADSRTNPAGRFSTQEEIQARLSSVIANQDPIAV
Torsin-1A-interacting protein 2 (Homo sapiens), sequence (Q8NFQ8 whole entry, looked up): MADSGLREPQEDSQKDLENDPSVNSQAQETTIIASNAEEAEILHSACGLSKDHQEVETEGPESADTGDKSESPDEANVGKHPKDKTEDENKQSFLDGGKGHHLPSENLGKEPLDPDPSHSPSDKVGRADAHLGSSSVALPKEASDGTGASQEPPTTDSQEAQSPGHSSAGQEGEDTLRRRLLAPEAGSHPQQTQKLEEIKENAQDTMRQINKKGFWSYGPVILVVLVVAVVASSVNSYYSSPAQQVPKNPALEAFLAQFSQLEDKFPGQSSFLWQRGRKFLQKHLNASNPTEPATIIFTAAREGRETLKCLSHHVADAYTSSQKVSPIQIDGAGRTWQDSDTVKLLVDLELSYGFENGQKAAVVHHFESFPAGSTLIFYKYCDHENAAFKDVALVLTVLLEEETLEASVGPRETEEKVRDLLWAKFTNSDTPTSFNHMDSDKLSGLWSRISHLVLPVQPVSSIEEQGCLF

For `COc1ccc([Si](C)(C)[C@H]2[C@H](CCn3cc(CCO)nn3)O[C@@]3(C(=O)N(Cc4ccc(N5C(=O)c6cccc7cccc5c67)cc4)c4ccccc43)[C@@H]2C)cc1`, the composite z-score in test [1] was -0.619; in [2], 0.355; in [3], -0.0583; in [4], 0.53; in test [5] it was 0.611; in test [6], 1.16. For the same compound, the composite z-score in test [7] was 1.1; in test [9] it was 0.372; in test [10], 0.0695; in test [11], 1.55; in test [15] it was 1.86; in test [17], -0.0895. The composite z-score in test [18] was 1.41; in test [19] it was 1.09; in [20] it was -0.0371. For the same compound, the z-score in test [8] is -4.65 (inactive); in test [12] it was -0.246 (inactive); in test [13] it was 0.983 (inactive); in test [14] it was 6.07 (inactive); in test [16] it was 2.76 (inactive).
As for `C=CCNC(=O)[C@@H]1[C@H]2C(=O)O[C@H](c3ccccc3)[C@H](c3ccccc3)N2[C@H](c2ccc(OCCO)cc2)[C@@]12C(=O)N(C(=O)OCCOC)c1ccc(C#CC3=CCCCC3)cc12`, the composite z-score in test [1] turned out to be 0.0698; in test [2], 0.937; in [3], 0.0524; in [4], 0.59; in test [5] it was 1.35; in test [6] it was 1.33. Moreover, the composite z-score in test [7] is 1.17; in test [9] it was 0.622; in test [10], 0.21; in test [11] it was 1.55; in [15], 2.83; in test [17], -0.0373. In addition, the composite z-score in test [18] stood at 0.978; in test [19], 1.14; in [20] it was 0.0209. For the same compound, the z-score in test [8] was 0.223 (inactive); in test [12], 1.27 (inactive); in test [13], 1.14 (inactive); in [14], 3.61 (inactive); in [16], -0.741 (inactive).
In the case of `CN(C)CCCNC(=O)[C@@H]1c2ccccc2C(=O)N(Cc2ccc(OC(F)(F)F)cc2)[C@H]1c1ccc(CO)cc1`, the composite z-score in test [1] is -0.212; in [2] it was -0.103; in test [3], -0.113; in [4], -0.133; in test [5], -0.0854; in test [6], 1.22. Besides, the composite z-score in [7] was 1.15; in [9] it was 0.18; in test [10] it was 0.287; in [11], 1.54; in test [15], 2.22; in test [17], -0.0654. The composite z-score in test [18] is 0.912; in [19] it was 0.951; in test [20], -0.171. Further, the z-score in test [8] is -1.22 (inactive); in [12] it was -1.02 (inactive); in test [13], -1.06 (inactive); in test [14] it was -1.41 (inactive); in test [16], -0.883 (inactive).
On to `C[C@H]1C2=C3C(CC[C@H]4C(OCc5ccc(F)cc5C(F)(F)F)OC[C@](C)([C@@H]34)N(C(=O)OC(C)(C)C)C2)C2COC(=O)OCC21` (stereo not given in full), for which the composite z-score in [1] was 0.42; in [2] it was -0.119; in test [3], -0.0325; in [4], 0.226; in [5], 1.43; in [6] it was 1.71. Also, the composite z-score in test [7] is 1.03; in [9] it was 1.61; in [10], 0.44; in [11] it was 0.63; in test [15] it was 3.52; in test [17] it was 0.453. For the same compound, the values for the composite z-score in test [18], in test [19] and in test [20] were -0.618, 1.07 and -0.019, respectively. The z-score in [8] is 2.53 (inactive); in [12], -0.271 (inactive); in test [13], -1.22 (inactive); in test [14], 0.258 (inactive); in [16], -1.4 (inactive).
As for `CON(C)C(=O)C=C1C[C@@H](c2cccc(Cl)c2)O[C@@H](c2cccc(Cl)c2)O1`, the composite z-score in test [1] is -0.0715; in [2], 1.03; in test [3], 0.0168; in test [4], -0.0102; in test [5], -0.0986; in [6] it was 1. Further, the composite z-score in test [7] is 0.524; in test [9], -0.0994; in [10] it was -0.0645; in [11], 0.945; in test [15] it was 0.989; in test [17], -0.0309. Moreover, the composite z-score in test [18] was 0.407; in [19], 0.121; in test [20] it was -0.0769. Further, the z-score was -1.83 (inactive) in [8]; 0.37 (inactive) in test [12]; -0.873 (inactive) in test [13]; 6.28 (inactive) in [14]; -0.168 (inactive) in [16].
